IMPase inh: IMPase inhibition in cells; CHO-M1 cells, IP1 accumulation, HTRF TR-FRET ratio; P97697; inhibition (IP1 accumulation), % at 46.1 µM; 120,000 tested, under 10 active; active = well fitted curve in the direction sought with a large enough effect in the signal ratio, not every such curve was filed as active; inconclusive = small, poorly fitted or top-dose-only effect, or a change in a side signal; inactive = no such curve, though single readings can be large or run the other way; the % refers to the signal ratio;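 also: cells stimulated with carbachol in lithium chloride buffer; plate controls were DMSO basal wells for no effect and reference inhibitor wells for full effect; higher means more IMPase inhibition seen as more IP1 and lower FRET ratio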
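Measured: the HTRF emission ratio (665/620 nm) plus the 620 nm donor channel, each fitted to the Hill equation to give AC50. Cells were CHO-M1 given compounds up to 46 uM and a 30 min carbachol stimulation at 37C.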
12-hLO inh: 12-hLO (ALOX12) enzyme inhibition | P18054 | purified 12-hLO, xylenol orange hydroperoxide absorbance | Potency, µM (series often up to 57.1 µM), inactives show at the highest dose activity change, negative = inhibition, hits mostly inhibitors | actives 0.12% (n = 150,000) | AID 1452; active = well fitted curve in the direction sought with a large enough effect; inconclusive = small, poorly fitted or top-dose-only effect, or another doubt; inactive = no such curve, though single readings can be large; an effect the other way counts as inactive or inconclusive; also: potency is read from the fitted curve at half-maximal effect; nearly all actives have a fitted effect of over 55% in size
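150 nM 12hLO, 25 mM Hepes pH 7.0 + 0.01% Triton X-100; cpd preinc 15 min RT; 40 uM arachidonic acid, 30 min RT; Fe-XO 30 min; A573/A405 ratio as read-out.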
IMPase Li cell: IMPase inhibition in cells with lithium potentiation | Potency, µM (doses to about 59.4 µM), inactives show at the top dose activity, negative = IMPase inhibition, usual class: inhibitors | actives 0.35% (n = 210,000) | CHO-M1 cells, IP1 TR-FRET (IP-One), carbachol + lithium; active = well fitted curve in the direction sought with a large enough effect; inconclusive = small, poorly fitted or top-dose-only effect, or another doubt; inactive = no such curve, though single readings can be large; an effect the other way counts as inactive or inconclusive;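 also: IP1 builds up when IMPase is blocked and the TR-FRET signal falls; potency is read from the fitted curve at half-maximal effect; plate controls were basal vehicle for no effect and high inhibitor control for full effect; nearly all actives have a fitted effect of over 50% in size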
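CHO cells stably expressing M1 receptor (2000/well) were cultured 16–30 h, then exposed to compounds with a small lithium addition for 30 min at 37C. IP1 was measured by TR-FRET competition; AC50 from Hill fits.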
PNC assembly inh: perinucleolar compartment assembly inhibition; PC3M PTB-GFP, PNC prevalence imaging, 16 h; stronger effect = lower value; activity change (PNC), negative = inhibition, % at 10 µM; actives 3.1% (n = 140,000); AID 2417;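 active = readout at or below -70, meaning at least 70% loss of cells showing the perinucleolar compartment, a nuclear body marking cancer cells; inconclusive = readout between -30 and a set limit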;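 also: plate controls were DMSO wells for no effect and camptothecin positive control wells for full effect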
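Read-out is percentage of cells bearing a perinucleolar compartment, from automated 20x imaging of fixed, Hoechst-stained PC3M PTB-GFP cells. Cells were seeded 4 h, then exposed 16 h to compound (23 nl of library stock) in duplicate plates.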
HPGD inh: inhibitors of human 15-hydroxyprostaglandin dehydrogenase (HPGD). P15428. actives 4.3% (n = 150,000). Potency, µM, inactives show at the top dose activity change, negative = inhibition, usual class: inhibitors. AID 894. purified HPGD, NADH fluorescence kinetic, PGE2 substrate; also: potency is read from the fitted curve at half-maximal effect
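NADH formation kinetics: reaction with 30 uM PGE2 and 1 mM NAD+ (final), 20 nM enzyme, Tris-HCl pH 8 with Tween 20, after 15 min compound preincubation at room temperature. Fluorescence change, last versus first of five reads.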
ALDH1A1 block: inhibitors of human aldehyde dehydrogenase 1A1. P00352. Purified ALDH1A1, NADH fluorescence, propionaldehyde substrate. Potency, µM (doses to about 75.3 µM), for inactives: at the top dose activity, negative = inhibition, hits mostly inhibitors. actives 7.3% (n = 220,000). AID 1030;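 also: potency is read from the fitted curve at half-maximal effect; plate controls were no enzyme wells and a reference inhibitor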
Target sequence (P00352 whole entry, looked up): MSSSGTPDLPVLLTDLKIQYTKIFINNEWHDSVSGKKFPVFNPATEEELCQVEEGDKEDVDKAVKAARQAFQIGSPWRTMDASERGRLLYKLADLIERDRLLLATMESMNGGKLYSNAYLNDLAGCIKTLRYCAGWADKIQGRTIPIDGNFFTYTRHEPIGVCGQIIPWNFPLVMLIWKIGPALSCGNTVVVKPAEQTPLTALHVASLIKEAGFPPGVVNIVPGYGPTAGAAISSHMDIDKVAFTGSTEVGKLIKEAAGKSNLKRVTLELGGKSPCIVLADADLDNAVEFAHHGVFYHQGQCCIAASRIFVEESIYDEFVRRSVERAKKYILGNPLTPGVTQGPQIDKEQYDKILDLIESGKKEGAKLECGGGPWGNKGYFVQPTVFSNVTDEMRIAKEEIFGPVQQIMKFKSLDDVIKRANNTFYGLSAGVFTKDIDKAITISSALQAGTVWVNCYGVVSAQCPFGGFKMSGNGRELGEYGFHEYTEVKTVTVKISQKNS
* marks the source's active call; other numbers are inactive results; ? = inconclusive; . = no result given; [ ] = another dose, or the depositor's remark. The list is not random: actives were taken first. Their share in the collection is about 11%. Unless noted, calls follow the shape of the dose curve; as a rule, active = well fitted inhibition curve with a large enough effect (not every such curve was filed as active); inconclusive = small, poorly fitted or top-dose-only effect, or another doubt; inactive = no such curve, though single readings can be large or run the other way. Unless noted, % is scaled to controls: 0 for no effect and ±100 for the full control effect.

SMILES | IMPase inh | 12-hLO inh | IMPase Li cell | PNC assembly inh | HPGD inh | ALDH1A1 block
COc1cc(NC(=O)c2ccc(C)c(Cl)c2)ccc1NC(=O)c1cc2ccccc2o1 | 0 | . | . | . | . | .
CCn1c(C)cc(/C=C2/NC(=O)N(Cc3ccccc3F)C2=O)c1C | . | -2% | 7% | -4 | ? | 1.8µM*
O=C1SCC(c2ccccc2)=NN1Cc1ccccc1 | . | -2% | 3% | -7 | -21% | ?
O=C(NC(=S)Nc1ccccc1N1CCOCC1)c1cccs1 | . | ? | 6% | 12 | -14% | 40µM*
CN(C)c1ccc(/C=N/NC(=O)c2cccc(C(=O)N/N=C/c3ccc(N(C)C)cc3)n2)cc1 | . | . | 5% | . | . | 2%
CC1=NN(C(=O)c2ccncc2)C(=O)[C@@H]1N=Nc1ccc2ccccc2c1 | . | 3%[11.4 µM] | -2% | . | -7% | 6%[13.5 µM]
CC(=O)Nc1ccc2nc(SCC(=O)N3CCOCC3)sc2c1 | . | . | -4% | . | . | 4%
O=C(Nc1ccc(S(=O)(=O)N2CCc3ccccc32)cc1)c1ccco1 | 3 | -15% | 15%[38.3 µM] | 26 | -19% | 25µM*
Cc1c(N=C=O)cccc1N=C=O | . | -1% | 10% | . | -5% | 7%
Cc1cccc(NC(=O)CSc2ncc(-c3ccc(Br)cc3)[nH]2)c1 | 0 | . | . | . | . | .
COc1ccc(OC)c(NC(=O)C23CCC(C)(C(=O)C2)C3(C)C)c1 (stereo not given) | ? | -3% | 14%[38.3 µM] | -86* | -8% | -12%
O=C(O)c1ccc(NC2=C/C(=N/S(=O)(=O)c3ccccc3)c3ccccc3C2=O)cc1 | . | . | 24% | . | . | ?
Cc1ccc(NC2=CC(c3ccccc3F)N(c3ccc(C)cc3)C2=O)cc1 (stereo not given) | 3 | . | . | . | . | .
Cc1ccc(C(C)C)c(OCCCn2c(=O)oc3ccc(C)cc32)c1 | 6 | . | . | . | . | .
CCSc1nc2c(c(=O)n1CC)SC(C)C2 (stereo not given) | 7 | -1% | 25%[38.3 µM] | 5 | -11% | -8%
CC(=O)N1CCC2(CC1)CCN(C(=O)Nc1cccc(C#N)c1)CC2 | . | 3% | -5% | . | -1% | -3%
O=C(CSc1ccc(F)cc1)NC1CCCCC1 | . | . | 4% | . | . | 6%
N#Cc1cccc(-c2cncnc2NCc2ccccc2)c1 | . | . | -6% | . | . | 9%
O=C(O)C(Sc1ccc(Cl)cc1)Sc1ccc(Cl)cc1 | . | -5%[11.4 µM] | -1% | . | -13% | 10%[13.5 µM]
O=C(Nc1ccc(Oc2cccc(C(F)(F)F)c2)nc1)c1ccco1 | . | . | . | . | . | 40µM*
Fc1cccc(F)c1/C=N/N1CCOCC1 | . | . | -6% | . | . | -4%
CCOc1ccc(NC(=O)CN2CCN(CC(=O)Nc3ccc4c(c3)OCCO4)CC2)cc1 | 18 | 4% | 10%[38.3 µM] | ? | -15% | 8.9µM*
CC(NC(=O)c1ccccc1)(C(=O)O)C(=O)O | . | 10%[11.4 µM] | -7% | . | -12% | -10%[13.5 µM]
CCOC(=O)CSc1nnc2n(-c3ccccc3)c(=O)c3c4c(sc3n12)COC(C(C)C)C4 (stereo not given) | 2 | . | . | . | . | .
COc1ccc2c(Cl)c(C(=O)NN)sc2c1 | -4 | -16% | 19%[38.3 µM] | -6 | -29% | 1.1µM*
COc1ccc(S(=O)(=O)NC2(C(F)(F)F)N=C(c3ccccc3)NC2=O)cc1 (stereo not given) | . | 0% | 1% | -113* | -1% | 13%
CCOc1ccccc1NC(=O)C(OC(=O)c1ccc(O)cc1)c1ccccc1 (stereo not given) | 4 | -2% | 15% | 11 | -10% | 7.9µM*
CCOC(=O)CNC(=O)O[C@@H]1C(=O)c2cc(Br)ccc2O[C@H]1c1ccc2c(c1)OCO2 | . | . | 12% | . | -11% | 10%
COC(=O)c1ccc(CS(=O)(=O)c2ccccc2C)o1 | 15 | ? | 33%[38.3 µM] | 10 | -13% | 2.2µM*
